Experimental data reported in the supplement of paper PMC11417369.
± gives the standard deviation of the averaged measurements. In all, about 25,000 sequences were measured (“ln(normalized median fluorescence intensity)”: median about 10, highest 2% from about 12 on). This excerpt belongs to a sample that is enriched for the highest values.

Test system: PfAP2-G AP2 domain (GST-tagged)
Assay: gcPBM binding intensity (ln(normalized median fluorescence intensity)); higher = stronger DNA binding
In short: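 For binding intensity, the highest Masliner-normalised natural-log median intensity across replicate spots of either probe orientation was taken. Protein bound to the array was stained with Alexa488 anti-GST antibody and scanned at 488 nm. The protein, GST-tagged P. falciparum DNA-binding domains from E. coli at about 25 μg on average, had been applied for 1 h to an Agilent 4 × 180k array of primer-extended double-stranded 36-bp intergenic genomic probes and negative controls.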

Sequence | gcPBM binding intensity (ln)
TGTGTATAAAAAAAGTGTACACAAAGTAAGACTTTA [XGTACX_site3759] | 11.7 ± 0.86
ATACGAAGTACGTACACACACTTATATGTTACTAAA [CACACA_site7812] | 11.7 ± 1
TATATATATATCAAGTGTACTTGTGTTTGTAATATT [XGTACX_site8854] | 11.4 ± 1
TAATAAAAAATATATACACACAAATAAATAAATAAA [CACACA_site4037] | 9.77 ± 0.071
ATCATAAAAGTATACACACATACATACATATGTACA [CACACA_site2641] | 10.8 ± 0.45
TTGTAATATCTTGTCACACATATATATATATATATA [CACACA_site4937] | 10.1 ± 0.26
TATTTATAAAAATATACACACATACAAATATGCATA [CACACA_site4555] | 9.815 ± 0.007
AAATTATAATATAATACACACATAAAAAAAAAATCA [CACACA_site3634] | 9.975 ± 0.049
TTAGGTATATATAAACGTACTCACAATATCATATAA [XGTACX_site8743] | 11.1 ± 0.71
TCGATATATAGACACACACACTTTTAATAATTAAAT [CACACA_site7726] | 10.2 ± 0.24
GACCATATGAATAATGCACACGTTTTAAAATATTAA [CACACA_site5312] | 10.23 ± 0.028
AGTTTGATTTTTTCTTATAATATATTATTATATATT [CACACA_negctrl_site376] | 9.975 ± 0.021
TATAAACGTATAATATGTACACACACATATATACAA [XGTACX_site1686] | 11.3 ± 0.94
ATACGCACACATATATGTACATATTGTATATATATA [XGTACX_site3962] | 11.2 ± 0.71
ATTTATATATATTTATGTACGTATTAATTTTTTTTT [XGTACX_site3877] | 11.5 ± 0.88
CCAGTGTGCACCTTGCGTACATATTAAATTAATTAA [XGTACX_site3729] | 11.5 ± 0.96
TAAAATTTAAAAAGGTGTACACTATAAATTAAAATA [XGTACX_site2081] | 11.7 ± 0.95
GGGAAAGAACCATATACATGCATATTTACCGTTAAA [TGCATGCA_site519] | 10 ± 0.28
AATAAACATAGATGTACACACATATACAGATATATA [CACACA_site5570] | 11.5 ± 1
TATATTATAGGTTGTGTACACATATTATATAGTACT [CACACA_site4583] | 11.6 ± 0.88
TATTATAATATTTATACACACATAATTTTGATAAAT [CACACA_site583] | 9.95 ± 0.16
TTCCAAAATTGCACATGTACAAAATTCTCCAATATG [XGTACX_site3419] | 10.9 ± 0.62
AAAAAAAAAAAAACTACACACATACAAATATTTATA [CACACA_site5430] | 9.875 ± 0.035

Sequence | gcPBM binding intensity (ln)
TTAAGAAAAAAAAAAAGTACACACATATAATATATA [XGTACX_site6268] | 11.6 ± 1
ATTTTTTTTTCTTGTACACACTATTTTATAATTTTA [CACACA_site6102] | 11.6 ± 0.93
ATTTATTTTCTGTGTACACATATGTTGGGTATTTTA [CACACA_site5902] | 11.7 ± 0.96
TAATGTATGAAATAAACACACAAGTAAGTACATAAA [CACACA_site2451] | 11.6 ± 0.98
TTTCTTGGGAGACATGCATGTACCAGAACAAAATAA [TGCATGCA_site272] | 10.9 ± 0.64
GTTCATAAAAATTTTTGTACCCATAAAATATTCCTC [XGTACX_site8611] | 11.2 ± 0.65
TATTTTATATGATAGGTGCATTTTTTTTTTTTTTTT [GTGCAC_site9757] | 10.4 ± 0.48
TAATGACAATAAAAATAAATAAATAAAAAAAAAAAA [TGCATGCA_negctrl_site321] | 9.51 ± 0.59
AACATATACACGAACACACACACATATATATATATA [CACACA_site502] | 10.3 ± 0.26
CTCATCCTTACATACACACACATATATATATATATA [CACACA_site103] | 10.3 ± 0.41
TTTCCCTTAAATTAATGTACATAAATTGAAAATACC [XGTACX_site1602] | 11.3 ± 0.77
TATTTTAATTTTTGTTGTACGCAAATGTGAGGGCAT [XGTACX_site4663] | 11.7 ± 1.2
TACATATAAAAGTACACACACACACCCATATATATA [CACACA_site941] | 11.6 ± 1.1
GTAAAAAAAAAAAAAAGTACATTATACATATATTTA [XGTACX_site5447] | 11.3 ± 0.81
ATATAAATATAAACATGTACATATATATATATATAT [XGTACX_site2824] | 11.1 ± 0.69
AAATAAAAAAGTAGTACACACTTCACGATATTTTTT [CACACA_site6015] | 11.6 ± 1
TATATTTATTTTCTGTGTACACATATGTTGTGTATT [XGTACX_site7640] | 11.6 ± 1
ATATTTATACATAAATGTACTTTTATATATTTAATA [XGTACX_site3020] | 11.1 ± 0.8
TAAAAAAAAAGAAGCTGTACTAAAAAATTTATATTA [XGTACX_site7408] | 11.1 ± 0.81
AATCAAAAAAAATGTTGTACGCCTAATTATAATTAA [XGTACX_site8906] | 11.6 ± 0.8
AAAAGAACAATGAAGTGTACTAATAATTATTTATGT [XGTACX_site6649] | 11.3 ± 0.79
AAAACTATTAAATGTAGTACATAATTATTGAAATAA [XGTACX_site8716] | 11.6 ± 0.91
ATTTCATTTTATAAGTGTACAATAAAAAAAAAAAAA [XGTACX_site8677] | 11.3 ± 1

Sequence | gcPBM binding intensity (ln)
TATATATAAAGGTGTACACATATATATATATCTGTA [CACACA_site5311] | 11.7 ± 0.98
AACCATAAAAAGTGTACACATATAAAAAATATGGAA [CACACA_site4199] | 11.7 ± 1.1
TATATAAAAAGTAATTGTACATATATATATATATAT [XGTACX_site7953] | 10.9 ± 0.68
ACTTTTTTAATGTTACGTACACATAAATAATAATTA [XGTACX_site8092] | 11.6 ± 0.9
TATTATATATATAACTGTACGTTTATAATATAAAAA [XGTACX_site3778] | 11.4 ± 1.1
AATAGGGTCATTCAAAAAAAAAAAAAATAATAATAC [CACACA_negctrl_site644] | 10.1 ± 0.29
TTTGATTTTAATGTGTGTACACATTTATTTATATAA [XGTACX_site4806] | 11.8 ± 1.2
ACTACTCCATTAAGTAGTACACAAAAAAAAAAAATA [XGTACX_site7031] | 11.8 ± 1.1
GAATTTCGATATATGTGTACGCATTTGTATTATAGG [XGTACX_site6332] | 11.7 ± 1.1
TGTTGTATTGAAGCTAAAAAATGAGGCAAAAAAAAA [CACACA_negctrl_site1189] | 10.2 ± 0.26
TTGTATTATTAAATTATAAAACCTATAATTATGGAT [GTGCAC_negctrl_site340] | 9.68 ± 0.099
TTTTATGAAAAATGGCTTATCTGTAAAGAAGTGGAG [CACACA_negctrl_site1586] | 10.3 ± 0.36
AAATTTTAAATAGTATGTACGTATGAAATATATATG [XGTACX_site7511] | 11.4 ± 0.79
TTTTTGTTTGAACACTGTACGTATAAATATAAAAGT [XGTACX_site6476] | 11.7 ± 0.84
GTTAAAATAATATGGTGTACAAATATATAAGTTCAT [XGTACX_site3262] | 11.4 ± 0.79
ATATATGTGTATGTATGTACTTATATTTTTTTTTAT [XGTACX_site1733] | 11.2 ± 0.78
CATATTCCCCCCCACACACACACACCCATACATACC [CACACA_site2303] | 11.7 ± 0.71
ATATATTTTCAAAAAAGTAAATCAAAATAAATATAT [TGCATGCA_negctrl_site319] | 9.84 ± 0.085
TTCTAAAAAGGGTGTACACAAACGAATGGAAAATAA [CACACA_site5483] | 11.6 ± 0.94
TCCTCTTTTATTTTTACACACGCGTAAACATATATA [CACACA_site667] | 10.5 ± 0.4
TTCTTTATTTTTTCTACACACATTATATATTCAAAG [CACACA_site5866] | 10.12 ± 0.099
TTAAAAGAAAATAGGTGTACACATAATATATACATA [XGTACX_site7697] | 11.8 ± 1
AATAATTAAATATATTTATAACAGGAAAATATTTAT [XGTACX_negctrl_site175] | 10.2 ± 0.16

Sequence | gcPBM binding intensity (ln)
AATGTGAAAACGTGTACACATTTTATTTAATTTATC [CACACA_site5966] | 11.6 ± 0.98
CACAAACACCCAAACACACACACACCGACATACATA [CACACA_site4410] | 10.2 ± 0.27
ACTATTTTCTTCAAAACATGCACCACATAAACATAA [TGCATGCA_site200] | 10.6 ± 0.51
ATATGTTACTTTACATAAAGAAGAAGAAGAAGAAAA [CACACA_negctrl_site985] | 9.805 ± 0.064
AGTAATAATCGGCATGCATGTCAGTGGTAGTATATA [TGCATGCA_site312] | 10.3 ± 0.41
TATATATTATATATATGTACATAATTCCATGTTTAG [XGTACX_site3943] | 11.2 ± 0.81
TAATATATTTATAAGTGTACACATTATATAAATCCC [XGTACX_site8875] | 11.7 ± 0.74
AAAAAAAAAAAAAAAAGTACACATAATTGTATATGT [XGTACX_site6339] | 11.7 ± 0.75
TATATATATTTTTGAAGTACTTATTACACTAGCATT [XGTACX_site8965] | 11.2 ± 0.61
TATCTGTATATGTGTACACATATTCTTAACTCACGC [CACACA_site4255] | 11.7 ± 1
AAGATAAAATGATGCACACAAAAGGGTGTAATATAT [CACACA_site1706] | 10.13 ± 0.049
TAAAAAAAAAAATGAACATGCAACAATTGTGATGAA [TGCATGCA_site332] | 9.74 ± 0.32
TATACAATATATTTTGGTACACAAACAAAAAAATAT [XGTACX_site2522] | 11.2 ± 0.82
TATAAATTTTTATTTACATGCAGTTATTATTTCCAT [TGCATGCA_site41] | 10 ± 0.18
TAAAAATAATATATTTGTACATATGTGTATACATAA [XGTACX_site741] | 10.7 ± 0.38
TCCCACTGTTATATTGAAAAAAAAAAAAAAAAAAAA [TGCATGCA_negctrl_site288] | 9.82 ± 0.5
ATAACCACATAAAATATAATTATATATATATATATA [CACACA_negctrl_site603] | 9.87 ± 0.26
ATGTATATATATTTGTGTACATATTTAGGAAATAAA [XGTACX_site2904] | 11.6 ± 1
AAAAAAAAAAAAAGTAGTACATAATATGTTCCTCCT [XGTACX_site8356] | 11.6 ± 1
AATAAAAGTTCACCTGTACACACATATATATATGTA [CACACA_site8500] | 11.3 ± 0.76
TTCTTTAAAATATTATGTACACATTGCGAACAGTTT [XGTACX_site5418] | 11.7 ± 1
TACAAAAAATTATGGAGTACATATATAATATACAAT [XGTACX_site1004] | 11.5 ± 0.88
